In PubChem BioAssay:
Entries with a potency or affinity are not part of this list. Active and inactive are the calls of the source.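 Rule for the calls, unless noted: active = fitted dose curve reaches 40% lysis signal rise at or below the highest valid concentration tested for that sample; inconclusive = flat fit between 30% and 70%, or poor curve fit; inactive = signal falls, stays flat within 30%, or no crossing.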

Experiments:
[1] = inducers of Cryptococcus neoformans cell lysis, dose response, AK release luminescence, cherry-picks (AID 687000);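 note: luminescent detection of adenylate kinase leaking from lysed yeast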
[2] = HepG2 cell cytotoxicity, dose response, cytotoxicity control, cherry-picks, set 2 (AID 687002;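 active = a dose-response fit showing signal loss, with half-maximal concentration no higher than twice the top tested dose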)
[3] = HeLa cell cytotoxicity, dose response, cytotoxicity control, ATP luminescence, cherry-pick samples (AID 687004;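 active = a fitted half-maximal concentration no higher than twice the top valid tested dose, with signal falling as cells die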)

Measured: outcome

CO[C@H]1CC[C@@H]2CCOc3c(C#N)cccc3C(=O)N(C)C[C@@H](OC)[C@@H](C)C(=O)N(C)C[C@@H]1O2
inactive: all assays above

CCNC(=O)CN(c1ccc(C)cc1)S(=O)(=O)c1ccc(SC)cc1
inactive: all assays above

O=C(C[C@@H]1CC[C@H](NC(=O)Cc2ccccn2)[C@@H](CO)O1)NCCc1ccccc1
inactive: all assays above

C[C@H]1CN([C@@H](C)CO)C(=O)Cc2cc(NC(=O)C3CC3)ccc2O[C@@H]1CN(C)C(=O)Nc1cccc2ccccc12
inactive: all assays above

CNC[C@H]1Oc2cc(Br)ccc2S(=O)(=O)N([C@H](C)CO)C[C@H]1C
inactive: all assays above

CC(=O)c1ccc(N2CCN(C(=O)Cc3cccs3)CC2)cc1
inactive: all assays above

O=C(C[C@@H]1CC[C@@H]2[C@H](COC[C@@H](O)CN2C(=O)Nc2ccc(Cl)cc2)O1)NC1Cc2ccccc2C1
inactive: all assays above

Cc1cc(OCC(=O)N(C)Cc2ccccc2)cc(C)c1Cl
inactive: all assays above

O=C(CN1CCOCC1)N[C@@H]1CC[C@@H](CCNC(=O)C2CCC2)O[C@@H]1CO
inactive: all assays above

O=C(C[C@@H]1CC[C@@H](NC(=O)c2cccnc2)[C@@H](CO)O1)NCCN1CCCCC1
inactive: all assays above

Cc1ccccc1NC(=O)C(NC1CCCCC1)C(C)C (stereo not given)
inactive: all assays above

CCC(=O)Nc1ccc2c(c1)C(=O)N(C)C[C@H](OC)[C@@H](C)CN[C@H](C)CO2
inactive: all assays above

C[C@H](CO)N1C[C@H](C)[C@H](CN(C)C(=O)NC2CCCCC2)OCCCC[C@H](C)Oc2ccc(NS(=O)(=O)c3cn(C)cn3)cc2C1=O
inactive: all assays above

O=C(c1ccco1)N1N=C(c2cccs2)CC1c1cc([N+](=O)[O-])ccc1O (stereo not given)
inactive: all assays above

CCN1C(=S)N[C@@H](c2cccc(F)c2)C(C(=O)OC)=C1C
inactive: all assays above

Cc1cccc(C)c1NC(=O)C1(C)CCC(=O)N1CCCn1ccnc1 (stereo not given)
inactive: all assays above

C[C@@H]1CN([C@H](C)CO)C(=O)CCCn2nncc2CO[C@H]1CN(C)Cc1cccc(C(F)(F)F)c1
inactive: all assays above

Cc1cc(C)cc(OCC(=O)NC(C)c2ccccc2)c1 (stereo not given)
inactive: all assays above

O=C(Nc1ccc(N2CCOCC2)cc1N1CCOCC1)c1cccc([N+](=O)[O-])c1
inactive: all assays above

CCC(=O)N1[C@H](CO)[C@H](c2ccc(-c3ccc(F)cc3)cc2)[C@@H]1CNC(C)=O
inactive: all assays above

CC(NC1CCCC1)C(=O)Nc1ccccc1-c1ccccc1 (stereo not given)
inactive: all assays above

Cc1ccc(OCC(=O)NC(C)c2ccccc2)cc1 (stereo not given)
inactive: all assays above

COc1cc(NC(=O)CN2CCN(S(=O)(=O)c3ccc(C(C)C)cc3)CC2)cc(OC)c1
inactive: all assays above

Cc1cccc(OCC(=O)NCc2ccccc2)c1
inactive: all assays above

Cc1ccc(-n2ncc3c(SCC(=O)NNC(=O)C(C)C)ncnc32)cc1
inactive: all assays above

C[C@H]1CN([C@@H](C)CO)C(=O)CCCn2cc(nn2)CO[C@@H]1CN(C)Cc1ccc(C(F)(F)F)cc1
inactive: all assays above

CCc1ccc(NC(=O)[C@H](C)NC(=O)C2CCN(C(=O)[C@@H](N)CC(C)C)CC2)cc1
inactive: all assays above

Cc1ccc(CSc2ncnc3c2cnn3-c2ccccc2)cc1
inactive: all assays above

CC(=O)N[C@H]1CC[C@H](CCNC(=O)C2CCC2)O[C@@H]1CO
inactive: all assays above

Cc1cccc(C)c1NC(=O)C1CCCCN1C (stereo not given)
inactive: all assays above

Cc1ccc2c(C)c(C(=O)N3CCN(Cc4ccccn4)CC3)oc2c1C
inactive: all assays above

CCC(C)c1ccc(NC(=S)N2CCN(c3ccccn3)CC2)cc1 (stereo not given)
inactive: all assays above

COCC#Cc1cnc2c(c1)C(=O)N([C@@H](C)CO)C[C@H](C)[C@H](CN(C)C(=O)Nc1ccc(OC)cc1)O2
inactive: all assays above

CC(C)Oc1cccc(C(=O)NC(=S)Nc2ccccc2N2CCOCC2)c1
inactive: all assays above

O=C(Oc1ccc2c3c(c(=O)oc2c1)CCCC3)c1ccco1
inactive: all assays above

Cc1ccc(C(=O)NC(=S)Nc2cccc(NC(=O)c3ccccc3)c2)cc1[N+](=O)[O-]
inactive: all assays above

CCNC(=O)C[C@H]1CC[C@@H](NC(=O)NC2CCCCC2)[C@H](CO)O1
inactive: all assays above

CC(=O)c1cccc(NC(=S)NC2CCCCCCC2)c1
inactive: all assays above

C[C@H](NC(=O)C[C@H]1CC[C@@H](NC(=O)Cc2ccccn2)[C@@H](CO)O1)c1ccccc1
inactive: all assays above

CCCC(=O)Nc1ccc2c(c1)OC[C@@H](C)N(Cc1ccccn1)C[C@@H](C)[C@H](OC)CN(C)C2=O
inactive: all assays above

CC(C)COc1ccc(CNC(=S)NCc2ccccc2)cc1
inactive: all assays above

CC(NC(=O)COc1ccccc1-c1ccccc1)c1ccccc1 (stereo not given)
inactive: all assays above

O=C1CCC(C(=O)Nc2ccc([N+](=O)[O-])cc2)N1 (stereo not given)
inactive: all assays above

O=C(CN(c1ccc(F)cc1)S(=O)(=O)c1ccccc1)NC1CC2CCC1C2 (stereo not given)
inactive: all assays above

CCC(=O)N1CCCC1(C)C(=O)Nc1ccc(C)c(C)c1 (stereo not given)
inactive: all assays above

COCCN1C(=O)CCC1(C)C(=O)Nc1c(C)cccc1C (stereo not given)
inactive: all assays above

O=C(COc1ccc2c(c1)CCC2)NCc1ccc(Cl)cc1
inactive: all assays above

Cc1ccccc1-n1ncc2c(SCC(=O)NCc3cccs3)ncnc21
inactive: all assays above

O=C(CSc1nc(CCC2CCCC2)nc2ccccc12)NCc1ccc2c(c1)OCO2
inactive: all assays above

O=C(c1ccco1)N1N=C(c2cccs2)CC1c1ccc(F)cc1 (stereo not given)
inactive: all assays above

Cc1ccc(N(C(=O)C2CCC(=O)N2)C2(C(=O)NC3CCCC3)CCCCC2)cc1 (stereo not given)
inactive: all assays above

CN1c2ccc(Br)cc2[C@@H]2[C@@H](CCN2C(=O)Cc2cccnc2)[C@@H]1CO
inactive: all assays above

Cc1noc(C)c1NC(=O)N(C)C[C@H]1Oc2ccc(N(C)C)cc2C(=O)N([C@H](C)CO)C[C@@H]1C
inactive: all assays above

CO[C@H]1CN(C)C(=O)c2ccc(NC(=O)NC(C)C)cc2OC[C@@H](C)NC[C@H]1C
inactive: all assays above

CC(C)C(=O)N1CCC1(C)C(=O)Nc1ccccc1C(C)(C)C (stereo not given)
inactive: all assays above

CCCNC(=O)[C@H]1[C@H](CO)[C@H]2Cn3c(cccc3=O)[C@@H]1N2C(=O)Nc1cc(F)ccc1F
inactive: all assays above

C[C@H]1CN([C@@H](C)CO)S(=O)(=O)c2ccc(Br)cc2O[C@H]1CN(C)S(=O)(=O)c1ccccc1F
inactive: all assays above

O=C(c1c(Cl)cccc1Cl)N1CCN(c2ccccn2)CC1
inactive: all assays above

CC(=O)N[C@H]1CC[C@@H](CCNC(=O)C2CCC2)O[C@H]1CO
inactive: all assays above

O=C(NC(=S)Nc1ccc(N2CCOCC2)cc1)c1cccc([N+](=O)[O-])c1
inactive: all assays above
